Screening data: PubChem BioAssay, several laboratories
An excerpt weighted towards active compounds, which were near 2.3% of everything screened.
Gli-Sufu block: blocks Gli-Sufu signaling in a luciferase reporter | Sufu-KO-LIGHT fibroblasts, Gli luciferase reporter luminescence | inhibition, % at 5 µM | 340,000 compounds, 0.74% hits | AID 588413;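 active = inhibition above about 55%, limit read from the data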;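 also: 0% = DMSO-treated cells and 100% = wells with medium but no cells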
Shn3 3UTR inh: reduces Shn3 3'UTR luciferase signal in osteoblasts | 360,000 compounds, 0.52% hits | Clone20 osteoblast Shn3 3'UTR firefly luciferase, 24 h | AID 588674 | inhibition, % at 12.5 µM;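 active = mean inhibition of at least 75% with every replicate also reaching 75%; inconclusive = mean inhibition at least 75% but some replicate below; inactive = mean inhibition below 75%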;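 also: 0% = median of neutral control wells and 100% = pilot-screen positive control compound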
TRPM1 prom inh: reduces MITF-dependent TRPM1 promoter luciferase signal; SK-MEL-5 TRPM1 promoter luciferase, 24 h; inhibition, % at 12.5 µM; 330,000 compounds, 0.83% hits;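 active = mean inhibition across replicates of 60% or more, whatever share of single replicates reaches that level; inconclusive = some that reach 60%, reason not given; inactive = mean inhibition across replicates below 60%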
LMP1 NFkB inh: reduces LMP1-driven NF-kappaB luciferase signal; LMP1-induced NF-kappaB luciferase reporter cells, luminescence; inhibition, % at 12.5 µM; 350,000 compounds, 0.69% hits; in the data active = inhibition above about 41%; inconclusive = no clear call, values can overlap the other calls;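 also: 0% = neutral control wells and 100% = reference inhibitor control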
Jurkat NFkB inh: inhibitors of the PMA/ionomycin-induced NF-kB reporter in Jurkat cells; PMA/ionomycin-induced NF-kB luciferase reporter, luminescence; inhibition, % at 4 µM; 330,000 compounds, 0.53% hits; AID 435003; in the data active = inhibition above about 50%
697 NFkB inh: lowers PMA/ionomycin-induced NF-kB signal in 697 B cells; 697 B-cell NF-kB luciferase reporter, 16 h; inhibition, % at 4 µM; 330,000 compounds, 0.33% hits; in the data active = inhibition above about 35%
Active calls of the source: *; ? = inconclusive; / = no result given; ! = a repeat was not active.

SMILES	Gli-Sufu block	Shn3 3UTR inh	TRPM1 prom inh	LMP1 NFkB inh	Jurkat NFkB inh	697 NFkB inh
Cc1ccc(OC(=O)N(C)C[C@H]2OCc3cn(nn3)CCCC(=O)N([C@H](C)CO)C[C@@H]2C)cc1	/	1.4	/	5.3	/	/
Cc1cc(C)cc(N=Cc2ccc([N+](=O)[O-])s2)c1	-28.5	10.0	28.0	-7.6	0.7	17.6
Cc1nc2ncccn2c1-c1csc(Nc2ccccc2)n1	30.1	-1.9	7.9	40.5*	-8.0	2.4
CCN(CC)c1ccc(N)cc1	60.9*	?	86.4*	?	12.2	-4.6
COc1cccc(C=Nc2ccccc2C#N)c1O	-8.9	9.7	6.5	-2.9	6.2	15.4
Cc1c2ccncc2cc2c1[nH]c1ccccc12	16.5	34.0	-40.7	-23.7	/	/
Cc1ccc(-c2cc(C(F)F)n3ncc(C(=O)NN4CCCCC4)c3n2)cc1	10.4	3.8	11.3	-5.9	-23.0	-30.2
O=C(Nc1ccccc1)c1ccc(N2CCN(c3ccccn3)CC2)c(S(=O)(=O)N2CCOCC2)c1	11.8	5.2	7.8	-1.6	-6.3	1.6
Oc1ccc(/C=N\Nc2cc(N3CCOCC3)nc(N3CCOCC3)n2)c(O)c1	17.9	9.3	3.1	0.3	-3.6	9.4
Cc1ccc(C)c(NC(=O)CN(C)C(=O)c2cccc(S(=O)(=O)N3CCN(Cc4ccccc4)CC3)c2)c1	41.8	86.9*	11.2	14.7	2.5	-33.7
CCn1c(=O)c2cc(C(=O)N3CCOCC3)sc2c2ccccc21	4.2	4.6	/	0.2	0.4	4.0
Cc1ccccc1C(=O)NC(CC(C)C)C(=O)OCC(=O)c1c(N)n(C)c(=O)n(C)c1=O (configuration not stated)	0.3	8.1	-13.3	0.8	6.5	15.7
CCOC(=O)c1c(CSc2ccc(CC)cc2)oc2ccc(O)c(CN(C)C)c12	45.5	89.6*	45.1	-14.8	49.7	-49.6
COCC(=O)N1CCC(Oc2ccc(C(=O)NCc3cc(C)n(C)n3)cc2)CC1	-3.9	-14.8	-4.5	0.0	9.6	10.7
Cc1ccc(C(C)C)c(OCc2ccc(C(=O)N/N=C/c3ccc(O)cc3O)cc2)c1	35.4	91.8*	/	17.4	/	/
CCOC(=O)Cc1csc(N/N=C\c2ccc(N(C)C)cc2)n1	-8.6	7.4	-12.1	81.4*	6.7	0.9
CCOC(=O)C1CCN(C(=O)CCc2nnc3ccc(NCc4ccco4)nn23)CC1	6.3	-2.8	2.1	-2.2	-7.1	-21.0
COCCCN=C1NN=C(c2cc(C)n(-c3ccccc3F)c2C)CS1	38.4	39.2	25.6	32.6	-26.4	-62.6
CN(C)CCCNc1nc2sc3c(c2c(=O)n1CCc1ccccc1)CCCCC3	11.5	4.7	64.6*	-4.4	0.1	7.4
CCn1c(=O)cc(OCC(=O)N2CCCC2)c2ccccc21	5.7	-25.2	-2.8	-0.3	-14.0	16.3
COc1ccc(S(=O)(=O)N2CCN(CC(=O)Nc3ccc(C)c(F)c3)CC2)cc1	31.9	1.8	7.6	50.1*	/	/
COc1ccc(CNC(=O)c2c[nH]c3ccccc3c2=O)cc1	-11.5	-58.5	1.4	-9.6	-8.6	1.5
Oc1c(C(c2cccs2)N2CCN(c3ccccc3)CC2)ccc2cccnc12 (configuration not stated)	/	/	/	/	-10.0	-38.2
Cc1ccc(C(=O)CC(=O)c2ccccc2C)c(O)c1	0.1	20.9	10.6	12.4	1.0	-42.4
CC(C)(C)n1nc(-c2ccc(Cl)cc2)c2c(N)ncnc21	-0.5	64.2	-7.2	41.7*	7.4	-35.2
SMILES	Gli-Sufu block	Shn3 3UTR inh	TRPM1 prom inh	LMP1 NFkB inh	Jurkat NFkB inh	697 NFkB inh
O=C(Cc1ccc(F)cc1)Nc1ccccc1Sc1ccccc1	13.5	4.3	-1.8	-9.8	6.9	-35.8
CC1COCC(C)N1C1=C(Cl)C(=O)c2ccccc2C1=O (configuration not stated)	8.4	95.9*	96.5*	32.7	/	/
COC1CCCN(Cc2cn(C)nc2-c2ccc(Oc3ccccc3)cc2)C1 (configuration not stated)	2.0	21.2	-14.9	3.6	-8.6	-14.2
O=C(O)/C=C/c1ccc(Cn2ccnc2)cc1	5.5	-5.7	0.1	59.5*!	4.4	10.7
Cc1ccc(Nc2c(-c3ccccn3)nc3ccc(C)cn23)cc1	19.1	95.4*	69.9*	27.8	-4.5	-14.7
COc1ccc(CCNC(=O)C(C(=O)c2ccccc2)n2cc(Cl)ccc2=O)cc1OC (configuration not stated)	21.5	9.4	12.0	-0.5	15.3	6.3
COc1ccc(-c2cc3c(nn2)-c2ccccc2C3=O)cc1	-0.7	45.5	72.4*	51.6*	18.5	-86.1
NC(=O)C1CCN(C2=C(Cl)C(=O)c3ccccc3C2=O)CC1	11.5	97.7*	88.2*	78.1*	0.1	33.6
Cn1c(=O)[nH]c(=O)c2c1nc(N1CCCCC1)n2CCSc1nc2ccccc2o1	2.0	-10.8	/	1.2	-13.1	-33.3
CN1/C(=C\C=N\O)C(C)(C)c2ccccc21	8.8	-4.5	-10.1	28.0	6.1	-12.3
O=C(Nc1ccc(Cl)c(Cl)c1)Nc1ccc(N2CCCC2)c(S(=O)(=O)Nc2ccccc2Cl)c1	16.5	97.7*	73.1*	38.8	7.4	8.6
NC(=O)c1nsc(C(=O)N(c2cccc(O)c2)C(C(=O)NC2CCCC2)c2ccc(Cl)cc2)c1N (configuration not stated)	-18.2	-4.7	6.8	5.3	-10.9	1.7
COc1ccc(S(=O)(=O)N2CCN(c3cc(-c4ccccc4)nc4ncnn34)CC2)cc1	27.6	86.7*	20.2	-12.6	18.2	4.6
Cc1cc(Br)cc(C)c1NC(=O)c1ccccc1[N+](=O)[O-]	3.3	-14.3	7.4	1.4	4.3	-19.9
CCCCn1c(CCl)nc2cc(S(=O)(=O)N3CCOCC3)ccc21	-0.6	-7.4	49.3	10.3	10.0	13.4
CC(CCc1ccco1)N(C)S(=O)(=O)c1csc(C(N)=O)c1 (configuration not stated)	16.4	3.2	-9.4	51.9*	10.0	-18.9
O=C(CCCc1ccccc1)Nc1cccc(C(=O)O)c1	-51.7	6.9	69.7*	46.2*	39.8	-21.6
CC[N+]1(C)CCC(O)(/C=C/c2ccccc2)C(C(=O)/C=C/c2ccccc2)C1 (configuration not stated)	-8.9	98.9*	66.5*	-2.8	/	/
O=S(=O)(c1cc(Cl)ccc1Cl)N1CCCC1	5.1	9.3	-9.1	0.3	2.2	-5.4
O=C(Cc1coc(-c2ccc(F)cc2)n1)Nc1ccccc1	-0.1	-3.2	-12.5	-1.1	8.7	18.6
CCCS(=O)(=O)NC(=O)C1(C)CCCN(C(=O)c2cccnc2Oc2ccccc2)C1 (configuration not stated)	/	-1.3	/	/	/	/
